The values below come from the supplement of paper PMC7156485.

Unmarked numbers belong to inactive results.
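Also: TDF is a line of transformed human dermal fibroblasts of mesenchymal origin.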

In the assay the test system is TDF. Briefly: H1.0 immunofluorescence intensity relative to DMSO (% of DMSO); higher = stronger H1.0 induction, active = 120 or more. Particulars: concentration: 10 µM; 24 h. The method, boiled down: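 Treatment: HCC1569 and TDF cells, 800 per well in 384-well plates with RPMI and 10% FBS, were given compounds at 10 µM for 24 h at 37 °C, in triplicate. Readout: after 3.7% formaldehyde fixation, cells were stained with a rabbit anti-H1.0 antibody, an AlexaFluor 647 secondary and DAPI. Reported values are H1.0 nuclear intensity or cell number as percent of the plate control, taken as the median of replicates, with positional smoothing for HCC1569.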
Take `O=C1NCN(c2ccccc2)C12CCN(CCCC(c1ccc(F)cc1)c1ccc(F)cc1)CC2` [Fluspirilene]: the H1.0 immunofluorescence intensity was 106.
Turning to `Cc1[nH]c2ccccc2c1CCNC(=O)c1cccs1` [N-[2-(2-methyl-1H-indol-3-yl)ethyl]-2-thiophenecarboxamide], the H1.0 immunofluorescence intensity was 97.1.
On to `Cl.c1ccc2c(CC3=NCCN3)cccc2c1` [Naphazoline hydrochloride], for which the H1.0 immunofluorescence intensity was 91.2.
Then `CC1OC(OC2C(Oc3cc(O)c4c(c3)OC(c3ccc(O)cc3)CC4=O)OC(CO)C(O)C2O)C(O)C(O)C1O` (stereo not given) [Naringin], with 96.2; and `O=c1[nH]c2ccccc2n1CCN1CCN(c2cccc(C(F)(F)F)c2)CC1`, with 95.8.
Then `CSc1ccc(/C=C2/C(C)=C(CC(=O)O)c3cc(F)ccc32)cc1`, with 99.8; and `CS(=O)(=O)O.NC(=NC(=O)c1nc(Cl)c(N)nc1N)Nc1ccccc1` [Phenamil methanesulfonate], with 88.9; and `CC(C(=O)O)c1ccc(CC2CCCC2=O)cc1` (stereo not given) [loxoprofen], with 88.6.
Under `CSc1cccc(Nc2ncc3cc(-c4c(Cl)cccc4Cl)c(=O)n(C)c3n2)c1` stands 145 (active); under `CCCCCCCCCCCCC(=O)O` [Tridecanoic acid], 107.
In the case of `Cn1cc[nH]c1=S` [Methimazole], the H1.0 immunofluorescence intensity is 97.9.
Then `COC1=C2CC(C)=c3c(C(C)=O)c(OC)c(O)c4c3c2c2c(cc(OC)c3c(OC)cc(O)c4c32)C(=O)C1=O` [Hypocrellin B], with 97.1; and `Cl.Cl.Nc1nccc(-c2c(-c3ccc(F)cc3)ncn2C2CCCCC2)n1`, with 79.8.
For `CN(C)c1ccc(O)c2c1CC1CC3C(N(C)C)C(=O)C(C(N)=O)=C(O)C3(O)C(=O)C1=C2O` (stereo not given) [Minocycline], the H1.0 immunofluorescence intensity was 110.
Under `CCCN(CCc1ccccc1)C1CCc2c(O)cccc2C1` (stereo not given) [2-(N-Phenethyl-N-propyl)amino-5-hydroxytetralin] stands 89.4; under `CCCCCCCCC=CCCCCCCCC(=O)OCC(O)COP(=O)(O)O` (stereo not given) [Lysophosphatidic acid], 96.9.
For the compound `CCCCCCCCCCCCCCCC(=O)NCCc1ccc(O)c(O)c1` [Palmitoyl dopamine], the H1.0 immunofluorescence intensity is 101.
As to `O=C(O)C1CCCNC1C(=O)O` (mixture of isomers), the H1.0 immunofluorescence intensity is 96.4.
Under `CCCCCC(O)C=CC1C(O)CC(O)C1CC=CCCCC(=O)O` (stereo not given) [Prostaglandin F2a] stands 97.6; under `CN1CCN(C2=Nc3ccccc3Sc3ccc(Cl)cc32)CC1` [Clothiapine], 94; under `O=C(O)CP(=O)(O)O` [Phosphonoacetic acid], 95.9.
`Cc1cc(Nc2cc(N3CCN(C)CC3)nc(Sc3ccc(NC(=O)C4CC4)cc3)n2)n[nH]1` [Tozasertib]: the H1.0 immunofluorescence intensity is 99.2.
Under `CCCCCC=CCC=CCC=CC=CC(O)CCCC(=O)O` (stereo not given) stands 104.
Then `CCCCCC=CCC=CC=CC=CC(SCC(NC(C)=O)C(=O)O)C(O)CCCC(=O)O` (stereo not given) [N-Acetyl-leukotriene E4], with 92; and `O=C1c2ccccc2-c2n[nH]c3cccc1c23` [JNK Inhibitor II], with 90.5; and `CCC(C)C(=O)OC1CCC=C2C=CC(C)C(CCC3CC(O)CC(=O)O3)C21` (stereo not given) [Mevastatin], with 123 (active).
Then `Cl.O=C(c1ccc(OCCN2CCCCC2)cc1)c1c(-c2ccc(O)cc2)sc2cc(O)ccc12` [Raloxifene hydrochloride], with 109.
For the compound `O=c1c(O)c(-c2cc(O)c(O)c(O)c2)oc2cc(O)ccc12` [Robinetine], the H1.0 immunofluorescence intensity was 98.3.
Then `CCCCCCCCc1ccc(CCC(N)(CO)CO)cc1.Cl`, with 210 (active); and `CCCN(CCC)C(=O)C(CCC(=O)O)NC(=O)c1ccccc1` (stereo not given) [Proglumide], with 88.6.
Then `CN1CCN(c2c(F)cc3c(=O)c(C(=O)O)cn4c3c2SCC4)CC1` [Rufloxacin], with 100.
For `OCCn1cc(-c2cnc3nnn(Cc4ccc5ncccc5c4)c3n2)cn1`, the H1.0 immunofluorescence intensity is 99.
Then `CCc1nn(CCCN2CCN(c3cccc(Cl)c3)CC2)c(=O)n1CCOc1ccccc1`, with 95.3.
Then `CC1CNc2c(cccc2S(=O)(=O)NC(CCCN=C(N)N)C(=O)N2CCC(C)CC2C(=O)O)C1` (stereo not given) [Argatroban], with 94.1; and `CN(C)C(=O)COC(=O)Cc1ccc(OC(=O)c2ccc(N=C(N)N)cc2)cc1.CS(=O)(=O)O`, with 91.2.
On to `Cc1cc2cc3c(C)cc(=O)oc3c(C)c2o1` [4,5',8-Trimethylpsoralen], for which the H1.0 immunofluorescence intensity was 97.2.
Then `OC1C=C2CCN3Cc4cc5c(cc4C(C1O)C23)OCO5` (stereo not given) [Lycorine], with 120; and `CCC1(O)CC(OC2CC(N(C)C)C(OC3CC(O)C(OC4CCC(=O)C(C)O4)C(C)O3)C(C)O2)c2c(cc3c(c2O)C(=O)c2c(O)cccc2C3=O)C1C(=O)OC` (stereo not given) [Aclarubicin], with 129 (active); and `O=C1CCC(N2C(=O)c3ccccc3C2=O)C(=O)N1` (racemic), with 99.5.
Under `OCC(CO)(CO)NCC(O)Cn1c2ccc(Cl)cc2c2cc(Cl)ccc21` (stereo not given) stands 125 (active).
